Shown are actives, neighbours in structure and some others; about 2% of the full set was active somewhere.
S1P2 ag = agonists of human S1P2 receptor. S1P2-expressing cell line, agonist reporter read-out. activation, % at 4.5 µM. actives 0.46% (n = 97,000). AID 729; in the data active = activation above about 16%;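 note: 0% = vehicle low control and 100% = maximal reference agonist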
GALR2 ag = agonists of human galanin receptor 2 (GALR2); GALR2-expressing cells, agonist activation read-out; actives 0.48% (n = 140,000); AID 803; activation, % (no concentration beside the values); in the data active = activation above about 5%, passing the limit was not always enough;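 note: 0% = vehicle buffer wells and 100% = reference agonist at full effect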
Target sequence (O43603 whole entry, looked up): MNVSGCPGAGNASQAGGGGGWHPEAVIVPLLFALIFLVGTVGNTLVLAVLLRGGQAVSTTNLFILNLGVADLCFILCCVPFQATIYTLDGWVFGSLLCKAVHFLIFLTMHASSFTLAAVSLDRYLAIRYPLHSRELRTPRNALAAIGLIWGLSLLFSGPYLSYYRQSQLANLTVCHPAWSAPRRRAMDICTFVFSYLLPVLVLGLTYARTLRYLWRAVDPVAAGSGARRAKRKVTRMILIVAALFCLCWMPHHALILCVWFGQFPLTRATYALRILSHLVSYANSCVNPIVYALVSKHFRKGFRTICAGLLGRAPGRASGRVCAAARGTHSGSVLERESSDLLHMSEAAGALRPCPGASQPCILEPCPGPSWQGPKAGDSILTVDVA
S1P2 blocker = S1P2 (human) receptor antagonism. O95136. cell-based S1P2 antagonist assay, inhibition at 5 uM. inhibition, % at 5 µM. actives 0.21% (n = 97,000). AID 736; in the data active = inhibition above about 45%;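 note: CRE beta-lactamase reporter cells expressing human S1P2 stimulated with S1P; 0% = agonist at EC80 alone and 100% = agonist plus reference antagonist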
GALR2 antag = GALR2 (human) receptor antagonism; actives 0.39% (n = 140,000); inhibition, % at 4 µM; GALR2-expressing cells, antagonist mode; O43603; in the data active = inhibition above about 27%;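 note: cells stimulated with galanin 1-16 at roughly its EC80; 0% = agonist challenge control and 100% = basal control without agonist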
PLAP act = activators of human placental alkaline phosphatase; P05187; purified PLAP enzyme, luminescent substrate read-out; active compounds read high; activation fold at 20 µM; actives 1.2% (n = 96,000); AID 696; in the data active = activation fold above about 2
Numbers without * were called inactive; . = no result given.

SMILES | S1P2 ag | GALR2 ag | S1P2 blocker | GALR2 antag | PLAP act
N#CCCS(=O)(=O)c1nnnn1-c1ccccc1 | -11 | -5 | 64* | 59* | 1
Cc1cc(C(=O)COC(=O)c2ccccc2O)c(C)n1Cc1cccs1 | 0 | -3 | -11 | -1 | 1.1
CN(C)CCCNc1ccc(S(N)(=O)=O)cc1[N+](=O)[O-] | . | -2 | . | 1 | .
CCCCNC(=O)COC(=O)c1cc(C)nc2ccccc12 | -3 | -1 | -2 | -7 | 0.9
CC(C)N1CC(O)=C(c2nc3ccccc3[nH]2)C1=N | -3 | -1 | 10 | 3 | 2.5*
CSc1ccc(CNCCCN(C)C)cc1 | . | 0 | . | -1 | .
Cc1ccc2nc(/C(C#N)=C\c3cc(C)n(-c4cccc([N+](=O)[O-])c4)c3C)[nH]c2c1 | 17* | 2 | -40 | -3 | 1.6
NNC(=O)C12CC3CC(C1)CC(n1ncnn1)(C3)C2 | . | -2 | . | -1 | .
N=c1c(-c2nc3ccccc3[nH]2)cc(C(=O)c2cccs2)nn1-c1ccccc1 | 22* | -3 | -25 | 1 | .
CCOC(=O)C1(C)NC(c2ccco2)C2C(=O)N(c3ccc(C)cc3)C(=O)C21 (configuration not stated) | -9 | -2 | 1 | 2 | .
Clc1cccc2sc(-c3nnc(-c4ccccc4)o3)c(Cl)c12 | -7 | 0 | 0 | 0 | .
COc1ccc(OC)c(NC(=O)CSCc2cnn(-c3ccccc3)c2-n2cccc2)c1 | -5 | -1 | 2 | -8 | 1.3
COCCCNC(=S)NNC(=S)Nc1ccc(F)cc1F | -4 | -2 | -23 | -3 | 2.7*
Cc1ccc(C(C)C)c(OCC(=O)Nc2ccc3c(c2)nc(CN2CCCC2)n3C)c1 | -2 | 0 | -7 | -2 | 2*
Cc1c(NC(=O)C(C)Sc2nnc(-c3ccccc3)o2)c(=O)n(-c2ccccc2)n1C (configuration not stated) | -8 | -2 | 0 | -9 | 2.1*
Cc1ccc(-n2cc(C(=O)c3cc(Cl)ccc3O)cc(C#N)c2=O)cc1 | . | 0 | . | 18 | .
O=C(CSc1ccccc1)Nc1ccc(N2CCN(c3ccccc3)CC2)c(F)c1 | -9 | -2 | 12 | 16 | 1
CN(C)CCNc1oc(COc2ccc(Cl)cc2Cl)nc1C#N | -6 | -6 | 5 | 8 | 2*
Cc1nc2ncnn2c(N2CCN(c3cccc(C(F)(F)F)c3)CC2)c1C | -4 | -3 | 7 | 12 | 2*
COc1ccccc1-c1nn2c(-c3ccccc3Cl)nnc2s1 | . | . | . | . | 0.9
CCCCCn1c(N2CCN(c3cccc(Cl)c3)CC2)nc2c1c(=O)[nH]c(=O)n2C | -14 | 1 | 10 | -7 | 2*
Cc1ccc(SCC(=O)Nc2ccc(N3CCN(C)CC3)c(F)c2)cc1 | -5 | 7.8* | 9 | -13 | 1.2
CSc1ncc(Cl)c(C(=O)Nc2nnc(SC/C=C/c3ccccc3)s2)n1 | -3 | -4 | 8 | -5 | 2.3*
CCOCCCN(C(=O)Nc1ccc(CC)cc1)C1CCN(C(C)=O)CC1 | . | -1 | . | -3 | 1.2
O=C(Nc1ccc(-c2nc3ccc(NC(=O)c4cccs4)cc3[nH]2)cc1)c1cccs1 | -4 | 4 | 1 | 28* | 1.7
SMILES | S1P2 ag | GALR2 ag | S1P2 blocker | GALR2 antag | PLAP act
COc1ccc(NC(=O)CSc2nnc(Cc3ccccc3)o2)c(OC)c1 | -8 | -1 | -10 | -2 | 2.3*
COc1ccccc1NC(=O)c1c(Nc2ccccc2F)sc(C(=O)Nc2cccc(Cl)c2)c1N | . | 1 | . | -8 | .
COc1cc(N2CCCC2)c(OC)cc1/C=C(/C#N)c1ccc(F)cc1 | -6 | -4 | 32 | 6 | .
Cc1ccnc(SCC(=O)Nc2sc3c(c2C#N)CCCC3)n1 | -5 | -2 | 47* | 22 | 1
CCN(CC)CCNS(=O)(=O)c1ccc(OC)c(Br)c1 | -3 | -2 | 3 | 7 | 1
O=C(N/N=C/c1ccc(Br)s1)c1c[nH]c2ccccc12 | . | -1 | . | 16 | .
CC1CCCN(C(C(=O)Nc2ccc3c(c2)OCO3)c2ccccc2)C1 (configuration not stated) | . | . | . | . | 2*
CCCNC(=O)CCC(=O)Nc1ncc(-c2ccc(C)cc2)n1C | -6 | -3 | -7 | -1 | 2.2*
CCC(Sc1nc(-c2ccccc2)c(C#N)c(=O)[nH]1)C(=O)Nc1cc(C)on1 (configuration not stated) | . | -1 | . | -14 | 1
Cc1onc(-c2c(F)cccc2Cl)c1C(=O)NC1CCSC1=O (configuration not stated) | 1 | -2 | 3 | -19 | 2.1*
Cc1cc(C)n2nc(C(=O)Nc3nccs3)nc2n1 | -10 | -3 | 5 | 7 | 1
Cc1ccc(NC(=S)NNC(=O)c2ccc(N3CCOCC3)c([N+](=O)[O-])c2)cc1C | . | 0 | . | -5 | .

Screening results as filed in PubChem.
